# A selection: hits, their analogues and other compounds. The true share with any hit is near 21%.
# DRD3 antagonist = blocks the human D3 dopamine receptor | max response, negative = inhibition, % | D3R cells, DiscoveRx beta-arrestin luminescence, antagonist mode; stronger effect = lower value | 360,000 compounds, 2.5% hits; in the data active means max response below about -50%; inconclusive means no clear call, values can overlap the other calls; further: on the % scale 0 is the no-effect control and ±100 the full control effect
# Target sequence (P35462 whole entry, looked up): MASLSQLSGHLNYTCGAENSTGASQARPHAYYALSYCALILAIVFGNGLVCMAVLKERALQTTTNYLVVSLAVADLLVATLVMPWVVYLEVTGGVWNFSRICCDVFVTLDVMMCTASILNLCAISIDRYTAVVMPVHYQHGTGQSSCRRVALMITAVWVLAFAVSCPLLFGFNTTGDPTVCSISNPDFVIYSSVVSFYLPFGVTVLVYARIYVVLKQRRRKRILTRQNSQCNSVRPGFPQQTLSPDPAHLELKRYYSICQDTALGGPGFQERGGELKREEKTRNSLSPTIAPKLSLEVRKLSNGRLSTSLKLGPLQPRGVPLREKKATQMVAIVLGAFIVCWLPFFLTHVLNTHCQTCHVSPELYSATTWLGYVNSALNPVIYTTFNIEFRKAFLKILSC
#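 Cells expressing the human receptor were seeded at 1500 cells/well, incubated overnight at 37 degrees C in 5% CO2, then exposed to library compounds with dopamine controls for 90 minutes at 37 degrees C before luminescent detection.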
# DT40 TDP1 CPT = growth inhibition of DT40 Tdp1-/-;hTDP1 cells with camptothecin (screen for TDP1 inhibitors); chicken DT40 Tdp1-/-;hTDP1 cells + 20 nM CPT, ATP luminescence, 48 h; Potency, µM (titrated, usually from 46.2 µM), inactives show at the top dose activity change, negative = growth inhibition, usual class: inhibitors; 420,000 compounds, 12% hits; AID 686979; further: potency means the concentration at half of the fitted maximal effect; on the % scale 0 is the no-effect control and ±100 the full control effect; nearly all actives have a fitted effect of over 55% in size
#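 Cell growth measured by CellTiter-Glo luminescence after a minimum 48 h, 37 C compound exposure with 20 nM CPT in Tdp1-knockout DT40 cells stably expressing hTDP1, seeded 400/well; qHTS titration format.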
# IL-1B inflam inh = inhibitors of inflammasome signaling (IL-1 beta secretion); THP-1 LPS/ATP IL-1B secretion, AlphaLISA, 16 h; stronger effect = lower value; activity change, % at 57.5 µM; 360,000 compounds, 4.7% hits; AID 743279; in the data active means activity change below about -50%; inconclusive means mostly about -30% to -49%; further: on the % scale 0 is the no-effect control and ±100 the full control effect
#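 Secreted IL-1B measured by AlphaLISA bead assay after 16 h compound exposure of THP-1 cells; compounds (final up to 57.5 uM) added 1 h before LPS (250 ng/mL) and ATP (1.25 mM) stimulation; lower signal means less secretion.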
# ClpP mod = qHTS Assay for Activators of ClpP; ATP-dependent Clp protease proteolytic subunit (Bacillus subtilis (strain 168)), P80244; purified B. subtilis ClpP, FRET peptide cleavage, 20 min; Potency, µM (doses to about 57.5 µM), for the others: at the top dose activity change, negative = active; 340,000 compounds, 1.9% hits; active means well fitted falling curve with a large enough effect; inconclusive means small, poorly fitted or top-dose-only effect; inactive means no such curve, though single readings can be large or run the other way; further: potency means the concentration at half of the fitted maximal effect; the source files actives as falling curves though it sought activators and does not explain the sign; nearly all actives have a fitted effect of over 65% in size
# Target sequence (P80244 whole entry, looked up): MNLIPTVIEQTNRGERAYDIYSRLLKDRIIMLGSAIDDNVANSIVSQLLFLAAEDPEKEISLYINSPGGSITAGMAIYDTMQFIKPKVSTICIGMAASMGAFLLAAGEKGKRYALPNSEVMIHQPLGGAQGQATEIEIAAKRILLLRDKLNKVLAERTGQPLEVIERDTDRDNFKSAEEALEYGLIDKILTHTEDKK
#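 Buffer: 100 mM Tris/HCl pH8, 100 mM KCl, 0.05% low protease BSA, 2.5% glycerol, 0.01% Tween-20. ClpP 10 microg/mL final; 20 min RT; delta FRET normalized to ADEP and DMSO controls.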
# DRD3 agonist = agonists of human D3 dopamine receptor | P35462 | D3R DiscoveRx beta-arrestin cells, luminescence, 90 min | max activation, % | 410,000 compounds, 0.58% hits | AID 652048; in the data active means max activation above about 30%; further: 0% is about no effect
#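 Agonist mode: compounds and dopamine controls were applied to plated cells for 90 min at 37 degrees C after an overnight attachment at 1500 cells/well. Luminescent read-out followed 30 - 60 minutes at room temperature with DiscoveRx detection reagent.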
# TDP1 cell noCPT = qHTS for Inhibitors of human tyrosyl-DNA phosphodiesterase 1 (TDP1): qHTS in cells in absence of CPT; DT40 Tdp1-/- hTDP1 cells, no CPT, ATP luminescence, 48 h; Potency, µM (top dose mostly 46.2 µM), inactives show at the highest dose activity change, negative = growth inhibition, hits mostly inhibitors; 420,000 compounds, 15% hits; AID 686978, 2013; further: potency means the concentration at half of the fitted maximal effect; on the % scale 0 is the no-effect control and ±100 the full control effect; nearly all actives have a fitted effect of over 55% in size
#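 A cellular qHTS used chicken DT40 cells lacking endogenous Tdp1 but carrying stably transfected human TDP1. Compounds were applied without camptothecin, and cell growth kinetics were judged by ATP-dependent luminescence after ≥48 hr.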
# An asterisk follows results filed as active; ? = inconclusive; . = no result given. Unless noted, the call rests on the fitted dose curve; in most records, active means well fitted inhibition curve with a large enough effect; inconclusive means small, poorly fitted or top-dose-only effect; inactive means flat fitted curve, though single readings scatter.
SMILES,DRD3 antagonist,DT40 TDP1 CPT,IL-1B inflam inh,ClpP mod,DRD3 agonist,TDP1 cell noCPT
CO/C=C(/C(=O)OC)c1ccccc1Oc1cc(Oc2ccccc2C#N)ncn1,.,0.24µM*,.,.,22,0.22µM*
CCC1(CC)C(=O)NC(=NCCc2c[nH]c3ccccc23)NC1=O,16,-1%,24,-3%,-4,9%
COc1ccc(NC(=O)Nc2ccc3c(c2)C(=O)N([C@H](C)CO)C[C@H](C)[C@@H](CN(C)Cc2ccc(Cl)c(Cl)c2)OCCCC[C@@H](C)O3)cc1,2,-17%,?,?,5,16µM*
CC(C)(C)NC[C@H](O)COc1cccc2[nH]c(C#N)cc12,.,-7%,.,.,.,-15%
CN1CCCC2(CCN(C(=O)c3csnn3)CC2)C1,.,11%,.,.,.,-3%
O=c1c2ccccc2nc(/C=C/c2cccc3ccccc23)n1-c1ccccc1Cl,.,12µM*,.,2%,17,10µM*
CN1C2CCC1CC(OC(=O)c1ccc([N+](=O)[O-])cc1)C2 (stereo unspecified),-2,-11%,-6,1%,-21,-12%
COC(=O)C1(C(=O)OC)C[C@H](c2ccc(OC)cc2)N(Cc2ccccc2OC)[C@@H]1c1cccs1,7,16µM*,?,0%,-1,21µM*
Cc1cccc(N2CCN(C(=O)c3ccc(CNc4c(N5CCC(C)CC5)c(=O)c4=O)cc3)CC2)c1C,-6,?,0,.,-11,16µM*
COc1ccccc1-c1nn2c(=O)cc(CN3CCN(C(=O)Nc4ccc(C)cc4Cl)CC3)nc2s1,.,15µM*,.,-17%,6,6.5µM*
O=c1[nH]c(=O)n(-c2ccccc2)c(O)c1N=Nc1ccc(Br)cc1,-14,0%,-27,-1%,-1,-17%
CCOc1ccc2nc(NC(=O)c3cccn(Cc4ccccc4Cl)c3=O)sc2c1,.,-3%,.,-9%,3,15%
Cc1ccc(NP(=O)(Oc2ccccc2F)Oc2ccccc2F)cc1C,-13,?,-84*,-1%,6,?
COc1ccc(NC(=S)N2Cc3ccccc3-n3nncc3C2)c(OC)c1,22,?,20,-2%,3,12µM*
CC1Cc2ccccc2CN1 (stereo unspecified),.,-5%,.,-2%,.,5%
CC(C)CN1CC2(CCN(C(=O)Oc3ccccc3)CC2)C1,.,8%,.,.,.,3%
COCCCOc1ccnc(CS(=O)c2nc3ccccc3[nH]2)c1C (stereo unspecified),0,24µM*,17,-4%,18,?
O=Cc1cn(Cc2ccccc2F)c2ccccc12,0,21µM*,?,.,13,15µM*
COc1ccc(NC(=O)Cn2c(=O)c3cccn3c3ccccc32)cc1Cl,.,?,.,0%,10,?
O=C(CSc1nc2ccccc2c(=O)n1-c1ccc(F)c(Cl)c1)Nc1ccc2c(c1)CCC2,?,?,0,-16%,-4,-19%
Fc1ccc(C[n+]2c(-c3ccccc3)cc(-c3ccccc3)cc2-c2ccccc2)cc1,6,1.2µM*,0,4%,-9,0.58µM*
CN/C=C(/Cl)P(=O)(OC(C)C)OC(C)C,-9,7%,6,.,-8,13%
NC[C@@H](CC(=O)O)c1ccc(Cl)cc1,.,12%,.,.,.,-1%
CC(=O)[C@H]1CC[C@H]2[C@@H]3CCC4=CC(=O)CC[C@]4(C)[C@H]3CC[C@]12C,19,27µM*,?,-2%,20,18µM*
CCCCCCN1CCN(c2ccccc2Cl)CC1,-115*,?,46,-1%,2,?
SMILES,DRD3 antagonist,DT40 TDP1 CPT,IL-1B inflam inh,ClpP mod,DRD3 agonist,TDP1 cell noCPT
COc1ccc2c(c1)CCc1c(C(=O)Nc3c(C)nn(Cc4ccccc4C)c3C)noc1-2,.,23µM*,.,-6%,8,10µM*
CCCC1(CCO)C(=O)NC(=S)NC1=O,13,11%,7,1%,1,0%
CSc1ncc(CN2CCCC(C(=O)c3ccccc3SC)C2)cn1 (stereo unspecified),-19,-22%,65,1%,-17,?
O=[N+]([O-])c1c2ccccc2cc2ccccc12,-2,14%,?,-1%,-15,?
Cc1ccc(NC(=O)C2C3CCCC2C3c2ccccc2)c(C)c1 (stereo unspecified),-15,?,-1,2%,-7,23µM*
CCOC(=O)[C@]12Cc3cc(C)ccc3[C@H]1N(CCC(=O)OC)C(=O)c1cc(OC)ccc12,2,10µM*,-124*,-1%,-6,8.2µM*
CC(=O)[C@]1(O)CCC2C3CCC4=CC(=O)CC[C@@]4(C)C3CC[C@]21C (stereo partly specified),.,?,.,.,.,-5%
CCCCC[C@@H]1CCCCC[C@@H](O)C[C@@H](O)[C@H](O)/C=C/C(=O)O1,9,-25%,-66*,1%,6,?
CCN(CC)CCCNC(=O)c1c(O)c2ccccc2n(Cc2ccccc2)c1=O,-2,18µM*,-29,-7%,0,23µM*
CCc1ccc(-n2nc(C)c3c2NC(=O)CSC3c2ccccc2C)cc1 (stereo unspecified),.,?,.,2%,-13,18µM*
CCOC(=O)c1c(N)n(Cc2ccco2)c2nc3ccccc3nc12,-22,?,9,5%,-4,?
CCN(CC)S(=O)(=O)c1ccc(NN=C(C#N)C#N)cc1,3,?,-81*,-2%,10,?
Cc1cccc(CN2CC=C(c3noc(CCC(=O)Nc4ccc(C)c(F)c4)n3)CC2)c1,.,16µM*,.,-1%,-19,13µM*
